Screening results (PubChem BioAssay)
Sampled rows, rich in hits. Any-hit rate of the full collection: about 3.4%.
GPR151 activ = human GPR151 activation | Q8TDV0 | PathHunter beta-arrestin GPR151 cells, luminescence | activation, % at 11.2 µM | 650,000 tested, 1% active | AID 1508602; in the data active = activation above about 4.9%;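 also: 0% = median of compound wells and 100% = cells with positive control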
TEAD-YAP inh = TEAD-YAP interaction inhibition. 640,000 tested, 1.4% active. inhibition, % at 9.12 µM. HEK-TIYL cells, TEAD-Gal4/YAP UAS-luciferase luminescence; in the data active = inhibition above about 32%;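 also: 0% = median of test compound wells and 100% = reference inhibitor wells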
FBW7 act = human FBW7 E3 ligase activation, primary screen | Q969H0 | AlphaScreen FBW7–phospho-cyclin E peptide binding, activator screen | 650,000 tested, 0.13% active | AID 1259310 | normalized activity (activation), % at 26.1 µM; in the data active = normalized activity above about 1.9%;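 also: purified mutant Fbw7 with reduced substrate affinity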
MITF inh = inhibitors of human MITF; inhibition, % at 2.6 µM; 650,000 tested, 0.91% active; AlphaScreen MITF homodimerization, bead proximity signal; AID 1259374; O75030; in the data active = inhibition above about 50%;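 also: 0% = vehicle wells with protein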
GPR151 conf act = human GPR151 activation, confirmation screen; shares compounds with GPR151 activ; GPR151 PathHunter beta-arrestin cells, luminescence, 90 min; % of EA-reagent control over plate median; AID 1508609; 6,700 tested, under 10 active; activation, % at 11.2 µM;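 active = mean percent activation across replicates above the confirmation screen cutoff of 4.91%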
GPR119 counter = activates human GPR119 in a GPR151 counter-screen; shares compounds with GPR151 activ; 6,700 tested, 0.3% active; activation, % at 11.2 µM; GPR119 PathHunter beta-arrestin cells, luminescence, 90 min; 0 = compound-well median, 100 = enzyme-acceptor control;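 active = mean percent activation in the counterscreen above 29.09%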;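 also: counterscreen on off-target GPR119 to flag nonselective hits from the GPR151 activator screen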
Target sequence (Q8TDV5 whole entry, looked up): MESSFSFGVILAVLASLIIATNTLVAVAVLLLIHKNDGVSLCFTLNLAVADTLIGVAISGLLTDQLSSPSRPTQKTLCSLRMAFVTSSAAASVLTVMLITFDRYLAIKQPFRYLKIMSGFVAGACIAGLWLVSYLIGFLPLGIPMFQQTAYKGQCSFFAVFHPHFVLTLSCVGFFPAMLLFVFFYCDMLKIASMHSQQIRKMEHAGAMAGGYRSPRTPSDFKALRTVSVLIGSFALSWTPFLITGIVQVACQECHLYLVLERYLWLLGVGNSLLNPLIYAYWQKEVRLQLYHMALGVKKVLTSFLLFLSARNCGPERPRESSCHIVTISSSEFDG
* marks the source's active call; other numbers are inactive results; . = no result given.

SMILES | GPR151 activ | TEAD-YAP inh | FBW7 act | MITF inh | GPR151 conf act | GPR119 counter
CS(=O)(=O)c1cccc(S(=O)(=O)N2CCC(Cc3ccccc3)CC2)c1 | 0 | -13 | 0 | 0 | . | .
COc1cccc(-c2cnc(NCc3ccc(F)cc3)n2C)c1 | 0 | 5 | 0 | 49 | . | .
COc1ccc(N/C=C\C(=O)c2cccnc2)cc1OC | 1 | -37 | 0 | 0 | . | .
COc1cc(CN2CCCCCCC2)cc(OC)c1O | 0 | -3 | 0 | 22 | . | .
Cc1cccc(CS(=O)(=O)CC2Nc3ccc(C(=O)N4CCN(c5cccc(C(F)(F)F)c5)CC4)cc3NC2=O)c1 (configuration not stated) | 5.2* | 1 | 0 | 13 | 0 | 3
Cc1[nH]c2ccc(CNC(=O)Nc3ccc(F)cc3F)cc2c1C | 5.9* | 6 | 0 | 6 | -1 | -6
Cc1csc(CN(C)C(=O)CC2C(=O)NCCN2CC2CCCCC2)n1 (configuration not stated) | 5.3* | 8 | 0 | 9 | -1 | -2
Cn1c(=O)oc2cc(S(=O)(=O)N3CCC(N4CCCCC4)CC3)ccc21 | 5.9* | -4 | 0 | 16 | -1 | -9
CC1(C(=O)O)C2C=CC3(CN(c4ccccc4)C(=O)C31)O2 (configuration not stated) | 8.1* | -2 | 0 | -6 | 0 | 2
CC(C)CCNC(=O)CSc1nc(Nc2ccc3c(c2)OCO3)c2ccccc2n1 | 0 | 10 | 1 | 1 | . | .
COc1ccc(CCNC(=O)c2csc(Nc3ccc(C(F)(F)F)cc3)n2)cc1 | 6.2* | -11 | 0 | 10 | 0 | 2
CC(C)(C)OC(=O)N1CCCC(c2nc(-c3ccncc3)no2)C1 (configuration not stated) | 5.5* | -6 | 0 | -5 | 0 | 10
C/C(=N\NC(=O)CNc1ccccc1Cl)C(C)(C)C | 5.9* | -9 | 0 | -5 | -1 | -4
O=C(COc1ccccc1)NC(=S)Nc1ccccn1 | 6.6* | 0 | 0 | 8 | 0 | 2
COc1cccc(C2=CCN(c3ccccc3OC)C(=O)N2)c1 | 1 | -24 | 0 | 3 | . | .
Cc1ccccc1C(=O)Nc1ccccc1NC(=O)Nc1cccs1 | 12* | -13 | 0 | 10 | 0 | 4
CC(=O)N1CCc2cc(Br)cc(S(=O)(=O)Nc3ccc(C)cc3)c21 | 2 | -1 | 0 | 6 | . | .
Cc1nnc2n1CCN(C(=O)c1ccccc1N(C)C)CC2 | 5.2* | -6 | 0 | -10 | 1 | 4
CNC(=O)c1ccccc1Nc1cc(NCc2ccccc2)ncc1C(F)(F)F | 1 | 22 | 0 | 18 | . | .
COc1ccc(C(C)=O)cc1CSc1nc(NCCc2ccccc2)c2ccccc2n1 | 0 | -2 | 0 | 3 | . | .
O=C(Cn1c2ccccc2c(=O)c2ccc(Cl)cc21)Nc1cccc(Cl)c1 | 1 | 3 | 0 | 12 | . | .
O=C(CN(CCc1ccccc1)S(=O)(=O)c1cc(Cl)ccc1Cl)N1CCCC1 | 18* | -3 | 0 | 21 | 0 | -13
O=C(NS(=O)(=O)c1ccccc1)c1cccc(Br)c1 | 5.9* | 1 | 0 | 12 | 0 | -18
CC(C)C[C@H]1C(=O)N2CCN(Cc3cnn(-c4ccccc4Cl)c3)C[C@@H]2C(=O)N1C | 5.8* | -16 | 0 | -5 | 0 | 4
CN=c1scc(C)n1/N=C/c1ccc2c(c1)OCO2 | -7 | 15 | 0 | 14 | . | .
SMILES | GPR151 activ | TEAD-YAP inh | FBW7 act | MITF inh | GPR151 conf act | GPR119 counter
CCSc1nnc(NC(=O)c2cc(Cl)ccc2Cl)s1 | -1 | 3 | 0 | 2 | . | .
CC1Cc2ccccc2N1C(=O)Cn1c(SCC(=O)NC(C)(C)C)nc2ccccc21 (configuration not stated) | -1 | 2 | 0 | 16 | . | .
CCOC(=O)c1oc2ccccc2c1NC(=O)CCN1CCCCC1 | 2 | 4 | 0 | 12 | . | .
CCN1CCC(N(Cc2ccco2)C(=O)NC2CCCC2)CC1 | 5.0* | -1 | 0 | -6 | 1 | -4
CN(C1CCCCC1)S(=O)(=O)c1ccc(NC(=O)c2ccc(F)cc2)cc1 | 5 | 4 | 0 | 8 | . | .
CC1CCCN(C(=O)NC2(C(F)(F)F)Oc3ccccc3O2)C1 (configuration not stated) | 5.7* | -15 | 0 | 7 | 1 | 7
O=C(Nc1cc(-c2ccncc2)c[nH]c1=O)C1Oc2cc3ccccc3cc2O1 | 0 | 0 | 0 | -9 | . | .
CCCCCc1nnc(NC(=O)C2CCCO2)s1 (configuration not stated) | -1 | -52 | 0 | -8 | . | .
C/C(=N\NC(=O)c1cc(-c2cccs2)[nH]n1)c1ccc(O)cc1 | -1 | -6 | 0 | -10 | . | .
C=CCNC(=O)/C(=C/c1ccc(OC)cc1)NC(=O)c1ccccc1 | -2 | 1 | 0 | 11 | . | .
CC(Oc1ccc(Br)cc1)C(=O)O/N=C(\N)c1cccc([N+](=O)[O-])c1 (configuration not stated) | 5.7* | -6 | 0 | 13 | -1 | 8
N#C/C(=C\c1ccc(-c2ccc(C(=O)O)cc2)o1)C(=O)NCc1cccs1 | 0 | -35 | 0 | 14 | . | .
CCNc1ncc(C)c(NCCCN2CCCC2=O)n1 | -2 | 4 | 0 | 3 | . | .
CC1CC(C)CN(C(=O)CSC2=Nc3ccccc3C3=NC(C(C)C)C(=O)N23)C1 (configuration not stated) | 1 | -10 | 0 | -12 | . | .
Cc1ccc2nc(-c3cccc(-c4nc5ccc(C)cc5o4)c3)oc2c1 | 0 | -46 | 0 | -11 | . | .
CC(C)CC(NC(=O)C(C)NC(=O)CNC(=O)C(NC=O)C(C)C)C(=O)NC(C)C(=O)NC(C(=O)NC(C(=O)NC(C(=O)NC(Cc1c[nH]c2ccccc12)C(=O)NC(CC(C)C)C(=O)NC(Cc1c[nH]c2ccccc12)C(=O)NC(CC(C)C)C(=O)NC(Cc1c[nH]c2ccccc12)C(=O)NC(CC(C)C)C(=O)NC(Cc1c[nH]c2ccccc12)C(=O)NCCO)C(C)C)C(C)C)C(C)C (configuration not stated) | 24* | 84* | 0 | -5 | 14* | 113*
COc1cccc(/C=N\NC(=O)c2cnccn2)c1O | 5.3* | -14 | -1 | 38 | 0 | 1
COc1ccc(CN(C)CCN(C)C)cc1OC | 0 | -7 | 0 | 16 | . | .
COc1ccccc1C(=O)Nc1cccc(N2CCC(NCc3ccsc3)CC2)c1 | -1 | -12 | 0 | -10 | . | .
COc1ccc(N2CCN(C(=O)c3ccc(OC(C)=O)cc3)CC2)cc1 | -1 | -1 | 0 | 14 | . | .
CC(=O)c1cccc(NC(=O)COC(=O)c2ccc(Cl)c(N)c2)c1 | 0 | -3 | 0 | -3 | . | .
COC(=O)COc1ccc(CNC2CCCCCCC2)cc1 | 5.4* | 3 | 0 | 0 | 0 | 4
Cc1cc(C)nc(SCC(=O)NNC(=O)c2ccccc2Br)n1 | 6.0* | 11 | 0 | 20 | 0 | 0
Nc1nc2ncc(CNc3ccc(C(=O)NC(CCC(=O)O)C(=O)O)cc3)nc2c(=O)[nH]1 (configuration not stated) | 0 | 15 | 0 | 12 | . | .
Cc1ccc([N+](=O)[O-])cc1N1C(=O)C2CC=C(Cl)CC2C1=O (configuration not stated) | 0 | -2 | 0 | -6 | . | .
Cc1cc(C(=O)CSc2ncnc3sccc23)c(C)n1Cc1ccco1 | 1 | -2 | 0 | -12 | . | .
